# Laboratory results from the supplement of paper PMC3842684.
# Test system: P. falciparum NF54-pfs16-GFP late (IV-V) stage gametocytes
# Experiment: relative % inhibition of viable gametocyte number; higher = more gametocytocidal
# Conditions: 0.5 µM; stage: late (IV-V) gametocyte; incubation 72 h
# Method in brief: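 Compound was tested in duplicate at 5 or 0.5 µM on magnet-isolated NF54 pfs16-GFP gametocytes, taken either early (I/IIa, day 2) or late (day 8) and plated at 10% parasitaemia, 0.1% haematocrit. Incubation ran 72 h at 37°C, 5% CO2, 5% O2, followed by overnight MitoTracker Red staining and confocal imaging. Relative inhibition, based on counts of elongated GFP objects with above-cut-off MitoTracker signal, was normalised to in-plate vehicle and positive-control wells.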
row,SMILES,relative % inhibition
1,Cc1ccc(-c2cc3c(SCC(=O)Nc4cc(C(F)(F)F)ccc4Cl)nccn3n2)cc1,14.7%
2,COc1ccccc1CNC(=O)CCn1c(=O)[nH]c2ccsc2c1=O,-0.5%
3,CCOC(=O)C1=C(c2ccccc2)N=c2sc(=Cc3cc(C)n(-c4ccc(F)cc4)c3C)c(=O)n2C1c1cccc(OC)c1OC (stereo unspecified),50.5%
4,O=C(NCc1ccco1)C1CCN(S(=O)(=O)c2ccc(Cl)cc2)CC1,18.1%
5,Cc1ccc2nc(C)cc(Nc3cccc(C(F)(F)F)c3)c2c1,26.7%
6,Cc1sc(NC(=O)c2ccccc2)c(C(c2cccs2)N2CCN(c3ccccc3)CC2)c1C (stereo unspecified),43.3%
7,COc1ccc(CCn2c(=N)c(C(=O)NCc3cccnc3)cc3c(=O)n4cccc(C)c4nc32)cc1,-7.36%
8,Cc1cccc(N2C(=O)C3C(C2=O)C2(c4ccccc4)C(=O)C3(c3ccccc3)C(c3ccc4c(c3)OCO4)=C2c2ccc3c(c2)OCO3)c1 (stereo unspecified),24.7%
9,Cc1ccc(F)cc1NC(=O)c1cc(Cl)ccc1Nc1ccccc1,23.8%
10,Cc1ccc(Cn2c(N3CCC(C(=O)NCc4cccs4)CC3)nc3ccccc32)cc1,5.62%
11,CCCCCCOC(=O)C1=C(C)NC(=O)NC1c1ccccc1F (stereo unspecified),-3.35%
12,O=C1c2ccccc2C2=Nc3ccccc3SC(c3cccc(F)c3)C12 (stereo unspecified),43.7%
13,N#Cc1nc(Cc2cccc3ccccc23)oc1N1CCN(C(c2ccccc2)c2ccccc2)CC1,7.14%
14,C=CCc1c(C)nc2ccccc2c1O,36.3%
15,Cc1ccc(CSCc2ccc(C(=O)NC3CC3)o2)cc1,19.6%
16,O=C(CSc1ccc2nnc(-c3cccc(F)c3)n2n1)Nc1ccc2c(c1)OCO2,19%
